Active and inactive are the calls of the source.

This assay in a line: JC-1 mitochondrial signal, unstimulated adipocytes – cell-based, JC-1 fluorescence, 3T3-L1 adipocytes, 24 h, 100 nL compound, profiling panel (AID 1168). Further: test concentration not given here. Particulars: JC-1 mitochondrial fluorescence, higher = more signal, called active from +8 up or from −8 down.
Take `COC(=O)C(CC#Cc1ccc2c(c1)[C@]1(C(=O)N2)[C@H](C(=O)NC[C@H](O)c2ccccc2)[C@H]2C(=O)O[C@H](c3ccccc3)[C@H](c3ccccc3)N2[C@@H]1c1ccccc1OCCO)C(=O)OC`: the z-score was 1.82 (inactive).

On to `CN(C)CCCNC(=O)[C@@]1(Cc2ccccc2I)c2ccccc2C(=O)N(C2CCCCC2)[C@H]1c1ccc(CO)cc1`, for which the z-score is 2.14 (inactive).

Turning to `CN1C(=O)C2C=CC(C(O)c3ccc(-c4ccccc4)s3)N(NC(=O)OC(C)(C)C)C2C1=O` (stereo not given), the z-score was -0.339 (inactive).

For `CCCNC(=O)[C@@]1(Sc2ccc(C)cc2)CC(=O)N(Cc2ccccc2Cl)[C@@H]1c1ccc(CO)cc1I`, the z-score was 0.667 (inactive).

For the molecule `CN(C)c1ccc(C(O)C2C=CC3C(=O)N(Cc4ccccc4)C(=O)C3N2n2cnnc2)cc1` (stereo not given), the z-score was 0.522 (inactive).

Turning to `C[C@@H]1ON(c2ccccc2)[C@H](c2ccccc2)[C@H]1C(=O)O`, the z-score is -0.212 (inactive).

Take `O=C1[C@H]2C=C(I)[C@H](C[C@@H]2c2ccccc2)[C@@]12CO2`: the z-score is 0.789 (inactive).

For the molecule `C=CCC(OC(C)=O)[C@@H]1[C@@H](N(Cc2ccc(-c3cccc(C(F)(F)F)c3)o2)C(=O)c2ccc(-c3ccccc3)cc2)c2cc(OCCCO)ccc2N1C(=O)c1ccc2ccccc2c1` (stereo not given in full), the z-score was -0.081 (inactive).

`O=C(NCc1ccc(F)cc1)[C@H]1C[C@H]2C(=O)N3CCC[C@H]3C(=O)N2[C@H]1c1ccc(O)cc1`: the z-score was 0.811 (inactive).

As to `N#Cc1ccc(NN2C(C(O)C3CC=CCC3)C=CC3C(=O)N(c4ccccc4)C(=O)C32)cc1` (stereo not given), the z-score was -1.14 (inactive).

Take `CCCNC(=O)[C@@]1(c2ccc([N+](=O)[O-])cc2)CC(=O)N(C(C)C)[C@@H]1c1ccc(CO)cc1`: the z-score was -0.584 (inactive).

As to `CC(C)N1C(=O)C[C@@](C(=O)NCCN2CCOCC2)(c2ccc([N+](=O)[O-])cc2)[C@H]1c1ccc(CO)cc1`, the z-score was -0.279 (inactive).

Take `C[N+](C)(C)CCCC[C@@H]1NC(=O)[C@H]2C[C@@H](C(=O)NCCCCCNC(=O)CS)[C@@H](c3cccc(OCCO)c3)N2C1=O`: the z-score was 0.127 (inactive).

Consider `[N-]=[N+]=Nc1ccccc1[C@@H]1OC(c2ccc(OCCCO)cc2)=N[C@]1(Cc1ccccc1)C(=O)NCCN1CCOCC1`, for which the z-score is -0.0447 (inactive).

For `CCOC(=O)C[C@H]1[C@H](OC(=O)c2ccccc2-c2ccccc2)[C@@H](NC(=O)C2CCCCC2)c2cc(OCCCO)ccc2N1C(=O)c1ccc2ccccc2n1`, the z-score was 1.19 (inactive).

For `NC(=O)N1C(=O)C2C(C1=O)C1C=C(CCCO)C2C(c2ccc(CN3CCCC3)cc2)N1Cc1sc2ccccc2c1Cl` (stereo not given), the z-score was -0.753 (inactive).

As for `CC(C)(C)N1CC=CC23O[C@@H]4/C=C\CCCOC(=O)C4[C@H]2C(=O)N(CCCO)[C@@H]3C1=O` (stereo not given in full), the z-score was 0.822 (inactive).

With `CC(C)N1C(=O)c2ccccc2[C@](C)(C(=O)NCC(F)(F)F)[C@@H]1c1ccc(CO)cc1`, the z-score was -0.0819 (inactive).

As for `COc1ccc(C#Cc2ccc3c(c2)[C@]2(C(=O)N3)[C@H](C(=O)O)[C@H]3C(=O)O[C@H](c4ccccc4)[C@H](c4ccccc4)N3[C@@H]2c2ccccc2OCCO)cc1`, the z-score was 2.1 (inactive).

In the case of `CCCCCC1=C2CNC(Cc3ccccc3)(C(=O)OC)C=C2C(C)C1=O` (stereo not given), the z-score was -1.55 (inactive).

`CCCCCCc1nc(-c2ccc(-c3ccc(Cl)c(Cl)c3)o2)cc2c1[Si](C(C)C)(C(C)C)OC2`: the z-score is 0.771 (inactive).

For the molecule `COC(=O)[C@H](Cc1ccccc1)N1CC2=CCCC=C[C@@H]2[C@H]1[C@H](O)Cc1ccccc1`, the z-score is -0.116 (inactive).

`COC(=O)[C@@]1(Cc2ccc(F)cc2)[C@H]2c3cc(C(=O)N4CCCC4)n(CCc4ccccn4)c3C[C@H]2CN1C(=O)c1ccccc1`: the z-score is -0.962 (inactive).

For the molecule `O=C1N(CCS(=O)(=O)c2ccccc2)c2ccccc2C[C@]12N=C(c1ccc(OCCCO)cc1)O[C@@H]2c1ccccc1`, the z-score is 1.07 (inactive).

In the case of `C=CCN1C(=O)[C@]2(O[C@H](CCn3cc([C@H](O)c4ccccc4)nn3)[C@@H]([Si](C)(C)c3ccc(OC)cc3)[C@@H]2C)c2cc(NC(=O)c3ccc(OC)cc3)ccc21`, the z-score was 0.517 (inactive).

For the molecule `C=C(COC)C(=O)CC[C@@H](OC(C)=O)c1ccccc1OCCO`, the z-score is -0.22 (inactive).

`COC(=O)[C@@]1(Cc2ccc(F)cc2)[C@H]2c3cc(C(=O)N4CCCC4)n(Cc4ccccn4)c3C[C@H]2CN1C(=O)c1ccccc1`: the z-score was -0.474 (inactive).

In the case of `C=CCOC(=O)[C@@H]1[C@H]2C(=O)O[C@H](c3ccccc3)[C@H](c3ccccc3)N2[C@H](c2ccc(OCCOC(=O)[C@H]3C[C@H]4C(=O)NCC(=O)N4[C@H]3c3cccc(OCCO)c3)cc2)[C@@]12C(=O)Nc1ccc(I)cc12`, the z-score is 1.44 (inactive).

With `COC(=O)C[C@H]1O[C@@]2(C[C@@H]1[Si](C)(C)C)C(=O)N(C)c1ccccc12`, the z-score was 0.63 (inactive).

`CN(C)CCCC[C@@H]1NC(=O)[C@@H]2C[C@H](C(=O)NCCCCCCNC(=O)CS)[C@H](c3ccc(O)cc3)N2C1=O`: the z-score was 0.207 (inactive).

For the molecule `CCOC(=O)C1=CC[C@@H](c2ccc(OC)cc2)N(S(=O)(=O)c2ccc(C)cc2)[C@H]1CC`, the z-score was 1.53 (inactive).

Regarding `C=C(CCCC)/C(=C/C[C@H](OC(=O)c1ccncc1)c1ccc(OCCO)cc1)c1cnc2ccccc2c1`, the z-score is -0.689 (inactive).

As to `COC(=O)[C@@]1(Cc2ccc(F)cc2)[C@H]2c3cc(C(=O)N4CCCC4)n(Cc4cc(F)cc5c4OCOC5)c3C[C@H]2CN1C(=O)c1ccccc1`, the z-score is -0.484 (inactive).

With `C=C(CCCC)C(=O)CC[C@H](OC(=O)c1ccccc1-c1ccccc1C(=O)O)c1ccc(OCCO)cc1`, the z-score was -0.245 (inactive).

Consider `C[N+](C)(C)CCCCNC(=O)[C@H]1C[C@H]2C(=O)N[C@@H](Cc3ccccc3)C(=O)N2[C@H]1c1cccc(OCCO)c1`, for which the z-score is -0.318 (inactive).
